Records with an inconclusive call do not appear. Activity calls are given as the source filed them. Unless noted, calls follow the shape of the dose curve; as a rule, active = well fitted curve in the direction sought with a large enough effect; inconclusive = small, poorly fitted or top-dose-only effect, or another doubt; inactive = no such curve, though single readings can be large; an effect the other way counts as inactive or inconclusive.
Key:
[1] = qHTS to identify inhibitors of the type 1 interferon - major histocompatibility complex class I in skeletal muscle: primary screen against the NCATS Pharmaceutical Collection (AID 1347407);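 also: luminescence of HiBiT knocked into endogenous HLA-B as interferon-induced MHC class I level; % is scaled to controls: 0 for no effect and ±100 for the full control effect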
Outline: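 HLA-B HiBiT myoblasts, dexamethasone-free growth medium + 4 ng/ml IFN-b; compounds pinned 1 h after seeding, […] from 46 uM; 24 h, 37 C, 5% CO2; lytic HiBiT detection, 10 min RT, luminescence.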

[2] = biological target: Protein phosphatase 1D (Homo sapiens) (UniProt O15297); experiment: RapidFire Mass Spectrometry qHTS Assay for Modulators of WT P53-Induced Phosphatase 1 (WIP1) (AID 1347424);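 also: amount of dephosphorylated VEPPL-S-QETFS peptide product formed by WIP1; series mostly up to about 63 µM; plate controls were DMSO wells for no effect and GSK830371 inhibitor control at 10 µM for full effect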
Outline: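 WIP1 (10 nM final) was preincubated 1 h at room temperature with compounds in Tris-HCl pH 7.5, 30 mM MgCl2, TCEP, EGTA, BSA; 2 uM VEPPL-pS-QETFS phosphopeptide was added for 5 min, quenched with formic acid, and dephosphorylated product quantified by RapidFire MS.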

[3] = biological target: Protein phosphatase 1D (Homo sapiens) (UniProt O15297); experiment: Rhodamine-PBP qHTS Assay for Modulators of WT P53-Induced Phosphatase 1 (WIP1) (AID 1347425); also: % of control where 0% means no effect
Outline: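 Steps: enzyme with Rh-PBP sensor and compounds, room-temperature incubation of 1 hr, baseline read, addition of VEPPL-pS-QETFS (10 uM final), kinetic fluorescence reads at 525/598 nm. Activity equals final minus baseline signal.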

[4] = Primary qHTS for inhibitors of La Crosse Virus (LACV) - induced cell death in SH-SY5Y cells (AID 1508616);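 also: top concentration of the series differs between compounds; 0% = infected DMSO wells and 100% = uninfected DMSO wells; higher means more rescue of cells from virus-induced death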
Outline: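 Protection against LACV-induced cell death is scored in SH-SY5Y cells exposed to compounds and virus (0.01 MOI) for 6 days. Data normalized to virus-infected DMSO wells and virus-free DMSO wells.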

[5] = biological target: Calcium and integrin-binding protein 1 (Homo sapiens) (UniProt Q99828); experiment: Primary qHTS for Identification of Calcium Integrin Binding Protein 1 (CIB1) Competitor (AID 1508620);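 also: GST tagged CIB1 binding a fluorescein labelled alphaIIb integrin peptide tracer; top concentration of the series differs between compounds; % is scaled to controls: 0 for no effect and ±100 for the full control effect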
Outline: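 Fluorescence polarization competition: CIB1-GST (1 uM final) preincubated with compound 15 min at room temperature, then FITC-labeled alphaIIb peptide (100 nM final) added for another 15 min. Polarization read at Ex 480/Em 540.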

[6] = A High-Content qHTS Against Drug Library for the Identification of Small Molecules that Inhibit DYT1 Early Onset Primary Dystonia-Associated Cell Pathology (AID 1645839; calls by dose curve; also: series mostly up to about 46 µM)
Outline: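 Readout: %pathology, the punctate EGFP-TorsinA distribution from imaging, as the primary channel and cell count as the toxicity counterscreen. HEK293 Flp-In cells expressing delE TorsinA were induced with tetracycline and treated with compound for 48 h.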

[7] = biological target: Cytochrome P450 2D6 (Homo sapiens) (UniProt P10635); experiment: Cytochrome P450 family 2 subfamily D member 6 (CYP2D6) small molecule antagonists: luciferase biochemical (cell-free) qHTS assay (AID 1645840; active = well fitted curve in the direction sought with a large enough effect in the repeat runs; an effect the other way counts as inactive or inconclusive; also: nearly all actives have a fitted effect of over 55% in size; also: potency is read from the fitted curve at half-maximal effect; as to activity change, negative = inhibition: series mostly up to about 57 µM; % is scaled to controls: 0 for no effect and ±100 for the full control effect)
Outline: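 P450-Glo luminescent screen: recombinant CYP2D6 enzyme–proluciferin substrate mix preincubated with compound 10 min at room temperature, then NADPH regeneration added for 1 h at room temperature. Detection reagent added for 20 min; luciferin light read as relative luminescence units.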

[8] = biological target: Cytochrome P450 2C9 (Homo sapiens) (UniProt P11712); experiment: Cytochrome P450 family 2 subfamily C member 9 (CYP2C9) small molecule antagonists: luciferase biochemical (cell-free) qHTS assay (AID 1645842; active = well fitted curve in the direction sought with a large enough effect in the repeat runs; an effect the other way counts as inactive or inconclusive; also: nearly all actives have a fitted effect of over 55% in size; also: potency is read from the fitted curve at half-maximal effect)
Outline: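 Luminescence, after 20 min with luciferin detection reagent, reflected CYP2C9 turnover during a 1 h NADPH-driven reaction at 37C. Enzyme-substrate mix contained 0.4% bovine serum albumin and was preincubated with compound 10 min at room temperature.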

[9] = Primary qHTS for small molecule stabilizers of the endoplasmic reticulum resident proteome: Secreted ER Calcium Modulated Protein (SERCaMP) assay (AID 1508630); also: % is scaled to controls: 0 for no effect and ±100 for the full control effect
Outline: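 GLuc-SERCaMP-expressing SH-SY5Y cells, pretreated 16 h with compound, are challenged with thapsigargin to empty ER calcium stores; after 4 h, coelenterazine is added directly to the medium and luminescence is imaged.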

Protein phosphatase 1D (Homo sapiens), sequence (O15297 whole entry, looked up): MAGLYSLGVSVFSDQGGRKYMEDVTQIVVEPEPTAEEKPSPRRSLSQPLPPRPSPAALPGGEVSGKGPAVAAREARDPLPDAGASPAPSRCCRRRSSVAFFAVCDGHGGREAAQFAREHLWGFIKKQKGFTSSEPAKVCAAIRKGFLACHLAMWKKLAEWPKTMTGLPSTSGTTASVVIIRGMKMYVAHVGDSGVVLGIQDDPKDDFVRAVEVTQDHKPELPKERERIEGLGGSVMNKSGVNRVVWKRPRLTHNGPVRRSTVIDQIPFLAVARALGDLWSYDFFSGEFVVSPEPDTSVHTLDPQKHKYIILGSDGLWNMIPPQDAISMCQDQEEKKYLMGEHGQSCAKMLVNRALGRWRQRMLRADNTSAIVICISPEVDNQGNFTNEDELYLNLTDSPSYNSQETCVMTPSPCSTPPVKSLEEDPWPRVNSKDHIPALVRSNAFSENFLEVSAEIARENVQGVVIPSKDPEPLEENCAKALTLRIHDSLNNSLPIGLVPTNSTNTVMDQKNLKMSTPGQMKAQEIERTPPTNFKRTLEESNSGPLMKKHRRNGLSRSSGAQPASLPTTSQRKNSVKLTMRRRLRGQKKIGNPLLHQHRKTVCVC
Calcium and integrin-binding protein 1 (Homo sapiens), sequence (Q99828 whole entry, looked up): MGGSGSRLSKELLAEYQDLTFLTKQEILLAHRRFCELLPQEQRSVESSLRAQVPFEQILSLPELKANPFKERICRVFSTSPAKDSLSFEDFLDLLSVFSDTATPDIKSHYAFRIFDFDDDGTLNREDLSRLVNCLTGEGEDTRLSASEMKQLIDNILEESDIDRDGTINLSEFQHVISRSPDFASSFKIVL
Cytochrome P450 2D6 (Homo sapiens), sequence (P10635 whole entry, looked up): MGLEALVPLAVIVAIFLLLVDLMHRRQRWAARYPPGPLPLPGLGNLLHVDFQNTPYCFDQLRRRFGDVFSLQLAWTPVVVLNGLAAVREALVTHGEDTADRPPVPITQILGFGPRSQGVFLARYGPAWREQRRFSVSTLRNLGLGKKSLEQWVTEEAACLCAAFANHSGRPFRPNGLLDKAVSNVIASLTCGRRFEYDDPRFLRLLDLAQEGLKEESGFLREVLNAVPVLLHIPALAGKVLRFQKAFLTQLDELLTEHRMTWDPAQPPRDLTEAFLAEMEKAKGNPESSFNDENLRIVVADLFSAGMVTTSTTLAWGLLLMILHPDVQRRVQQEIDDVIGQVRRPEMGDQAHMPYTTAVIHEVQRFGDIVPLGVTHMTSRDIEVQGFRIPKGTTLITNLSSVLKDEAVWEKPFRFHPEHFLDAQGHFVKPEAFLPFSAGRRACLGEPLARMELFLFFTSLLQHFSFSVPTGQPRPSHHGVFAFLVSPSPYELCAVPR
Cytochrome P450 2C9 (Homo sapiens), sequence (P11712 whole entry, looked up): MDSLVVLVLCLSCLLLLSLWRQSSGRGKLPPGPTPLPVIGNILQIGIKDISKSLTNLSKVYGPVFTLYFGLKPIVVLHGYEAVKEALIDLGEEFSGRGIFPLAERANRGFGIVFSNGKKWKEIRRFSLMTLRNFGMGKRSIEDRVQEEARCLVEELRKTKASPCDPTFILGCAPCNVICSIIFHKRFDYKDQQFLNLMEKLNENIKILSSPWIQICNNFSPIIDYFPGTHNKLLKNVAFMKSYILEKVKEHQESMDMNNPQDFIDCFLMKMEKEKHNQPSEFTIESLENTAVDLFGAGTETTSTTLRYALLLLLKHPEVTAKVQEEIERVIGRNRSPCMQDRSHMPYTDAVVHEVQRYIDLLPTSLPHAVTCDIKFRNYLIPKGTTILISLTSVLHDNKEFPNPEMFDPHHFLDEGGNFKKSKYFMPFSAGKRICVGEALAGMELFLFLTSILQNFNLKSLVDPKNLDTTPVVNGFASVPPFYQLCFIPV

COc1cc(C(=O)NCCCCCC(=O)O)cc(OC)c1OC
inactive: outcome [1] | outcome [2] | outcome [3] | outcome [4] | outcome [5] | Potency [6] | Potency [7] | Potency [8]

C/C(=C(\CCO)SS/C(CCO)=C(\C)N(C=O)Cc1cnc(C)nc1N)N(C=O)Cc1cnc(C)nc1N
inactive: outcome [1] | outcome [2] | outcome [3] | outcome [4] | outcome [5] | Potency [6] | Potency [8]

CCCCCCCCCCOc1cc2c(=O)c(C(=O)OCC)c[nH]c2cc1OCC
inactive: activity change, negative = inhibition [1] 0.347% [at 3.83 µM] | activity change, negative = inhibition [2] 14.2% [at 6.17 µM] | activity change, negative = inhibition [3] 9.27% [at 4.81 µM] | activity change [4] 5.38% [at 0.431 µM] | activity change, negative = inhibition [5] 6.25% [at 12.4 µM] | % pathology change, negative = correction [6] 23.7% [at 4.63 µM] | activity change, negative = inhibition [7] 3.17% [at 4.83 µM] | activity change, negative = inhibition [8] 5.88% [at 4.83 µM]

O=C(NCN1CCOCC1)c1cnccn1
inactive: outcome [1] | outcome [2] | outcome [3] | outcome [4] | outcome [5] | Potency [6] | Potency [7] | Potency [8]

CCOc1ccc(C(=O)OCCN(CC)CC)cc1
inactive: outcome [1] | outcome [2] | outcome [3] | outcome [4] | outcome [5] | Potency [6] | Potency [8]
active: Potency [7] 2.72 µM

CCOc1cc(NC(C)=O)ccc1C(=O)OC
inactive: outcome [1] | outcome [2] | outcome [3] | outcome [4] | outcome [5] | Potency [6] | Potency [7] | Potency [8]

CO[C@@]1(NC(=O)C(C(=O)O)c2ccc(O)cc2)C(=O)N2C(C(=O)O)=C(CSc3nnnn3C)CO[C@@H]21 (some centres undefined)
inactive: outcome [1] | outcome [2] | outcome [3] | outcome [4] | outcome [5] | Potency [6] | Potency [8]

O=C(O)Cc1cn(-c2ccccc2)nc1-c1ccc(Cl)cc1
active: Potency [8] 4.36 µM
inactive: outcome [1] | outcome [2] | outcome [3] | outcome [4] | outcome [5] | Potency [6] | Potency [7]

NNc1nnc(NN)c2ccccc12
inactive: outcome [1] | outcome [2] | outcome [3] | outcome [4] | outcome [5] | Potency [6] | Potency [8]
active: Potency [7] 22.9 µM

COC(=O)c1cccnc1
inactive: outcome [1] | outcome [2] | outcome [3] | outcome [4] | outcome [5] | Potency [6] | Potency [7] | Potency [8]

NC(=O)NC1NC(=O)NC1=O (centres undefined)
inactive: outcome [1] | outcome [2] | outcome [3] | outcome [4] | outcome [5] | Potency [6] | Potency [7] | Potency [8]

Cc1c(NC(=O)c2cccnc2)c(=O)n(-c2ccccc2)n1C
inactive: outcome [1] | outcome [2] | outcome [3] | outcome [4] | outcome [5] | Potency [6] | Potency [7] | Potency [8]

CC(O)CCCCn1c(=O)c2c(ncn2C)n(C)c1=O (centres undefined)
inactive: outcome [1] | outcome [2] | outcome [3] | outcome [4] | outcome [5] | Potency [6] | Potency [8]

Nc1ccncc1N
inactive: outcome [1] | outcome [2] | outcome [3] | outcome [4] | outcome [9] | Potency [6] | Potency [7] | Potency [8]

CN1CCN(C(=O)C2CCCCC2)CC1
inactive: outcome [1] | outcome [2] | outcome [3] | outcome [4] | Potency [6] | Potency [7] | Potency [8]

CC(C)NC[C@@H](O)COc1ccc(CC(N)=O)cc1
inactive: outcome [1] | outcome [2] | outcome [3] | outcome [4] | Potency [6]

CC(N)CCCC(C)(C)O (centres undefined)
inactive: outcome [1] | outcome [2] | outcome [3] | outcome [4] | outcome [5] | Potency [7] | Potency [8]

Nc1ccc(C(=O)Oc2ccccc2)c(O)c1
inactive: outcome [1] | outcome [2] | outcome [3] | outcome [4] | Potency [6] | Potency [7]
